Nrf2 activator = Nrf2 pathway activation; AREc32 ARE-luciferase reporter (MCF7-derived line), luminescence, 24 h; Potency, µM (top dose mostly 46.1 µM), for the others: top-dose activation, actives largely listed as activators; 410,000 tested, 0.31% active; AID 624171; note: potency is the fitted concentration of half-maximal effect; % of control where 0% means no effect; nearly all actives have a fitted effect of over 65% in size
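Steps: seed AREc32_Fluc cells (1000/well, 5% FBS OPTI-MEM); incubate overnight at 37 deg C; add 23 nL compound; incubate 24 hr; add Steady-Glo; hold 30 min RT; read luminescence.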
Nrf2 block = Nrf2 pathway inhibition. A549 ARE-Fluc reporter, luciferase luminescence, 18-24 h. Potency, µM (highest dose often 46 µM), without a hit: top-dose activity change, negative = inhibition, usual class: inhibitors. 360,000 tested, 2.1% active. AID 504444; note: potency is the fitted concentration of half-maximal effect; % is set by controls: 0 for no effect and ±100 for the full control effect; nearly all actives have a fitted effect of over 60% in size
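Concentration-response testing used A549 ARE_Fluc cells at 5000 cells/well. Following an 18-24 h compound incubation, viability was read by fluorescence (Ex 405/Em 525) and luciferase output by luminescence.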
A549 tox-1 = A549 cytotoxicity, counter-screen for Nrf2 inhibitors; A549 ARE-Fluc cells, CellTiter-Fluor viability, 18-24 h; 390,000 tested, 0.16% active; AID 504648; Potency, µM (titrated, usually from 46 µM), for the others: at the highest dose activity change, negative = cytotoxicity, hits mostly inhibitors; note: potency is the fitted concentration of half-maximal effect; % is set by controls: 0 for no effect and ±100 for the full control effect
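Cytotoxicity counterscreen: CellTiter-Fluor fluorescence was measured in A549 ARE_Fluc cells after 18-24 h of compound exposure in a concentration series. The subsequent BugLite luminescent read reports ARE-luciferase activity.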
IL2 activator = activators of IL-2. IL-2 activation reporter assay, cell-based qHTS; stimulated with anti-CD3/CD4/CD28 beads; in transgenic mouse T cells. activation, % (series mostly up to about 46 µM). 360,000 tested, 0.065% active. AID 652025; in the data active = activation above about 50%; inconclusive = mostly about 30% to 49%; note: 0% is about no effect
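Quantitative HTS in unstimulated transgenic mouse T cells, with memory T cells as non-tolerant control and PMA/ionomycin as tolerance-bypass control. Compound pretreatment lasted 60 minutes before 18 h bead stimulation; EGFP/DsRed fluorescence read.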
p53 reactivator = re-activators of mutant p53; H1299 p53-A138V BP100-luciferase reporter, luminescence, 24 h; Potency, µM (highest dose often 92.2 µM), for the others: at the highest dose activity change, positive = activation, usual class: activators; 320,000 tested, 0.063% active; note: potency is the fitted concentration of half-maximal effect; % of control where 0% means no effect; nearly all actives have a fitted effect of over 45% in size
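H1299 (p53-null), stable ts p53-A138V + BP100-Luc; 1000 cells/well, Opti-MEM/10% FBS; cpd 4 pt, 1:5; 24 h, 37 deg C, 5% CO2; detection reagent 10 min RT; luminescence.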
BRCA1 expr up = increases BRCA1 expression. MCF7-BRCA1-FFLuc reporter, luminescence, 48 h; response scale: scaled: vehicle 0%, 10 µM genistein 100%. Potency, µM (doses to about 46.1 µM), for the others: top-dose activation, hits mostly activators. 380,000 tested, 1.1% active. AID 624202; note: potency is the fitted concentration of half-maximal effect; nearly all actives have a fitted effect of over 80% in size
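Luminescence from a BRCA1-driven firefly luciferase in MCF7 cells was read after 48 h compound exposure at 37 C. Data normalized against DMSO and a 10microM genistein activation control, then curve-fitted across the titration.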
FLuc enzyme inh = firefly luciferase inhibition, Nrf2 hit validation; 1,400 tested, 4% active; shares compounds with Nrf2 block; purified firefly luciferase, luminescence inhibition; AID 720522; Potency, µM (doses to about 57.5 µM), inactives show at the highest dose activity change, negative = inhibition, most hits filed as inhibitors; note: potency is the fitted concentration of half-maximal effect; % is set by controls: 0 for no effect and ±100 for the full control effect; nearly all actives have a fitted effect of over 65% in size
Target sequence (P08659 whole entry, looked up): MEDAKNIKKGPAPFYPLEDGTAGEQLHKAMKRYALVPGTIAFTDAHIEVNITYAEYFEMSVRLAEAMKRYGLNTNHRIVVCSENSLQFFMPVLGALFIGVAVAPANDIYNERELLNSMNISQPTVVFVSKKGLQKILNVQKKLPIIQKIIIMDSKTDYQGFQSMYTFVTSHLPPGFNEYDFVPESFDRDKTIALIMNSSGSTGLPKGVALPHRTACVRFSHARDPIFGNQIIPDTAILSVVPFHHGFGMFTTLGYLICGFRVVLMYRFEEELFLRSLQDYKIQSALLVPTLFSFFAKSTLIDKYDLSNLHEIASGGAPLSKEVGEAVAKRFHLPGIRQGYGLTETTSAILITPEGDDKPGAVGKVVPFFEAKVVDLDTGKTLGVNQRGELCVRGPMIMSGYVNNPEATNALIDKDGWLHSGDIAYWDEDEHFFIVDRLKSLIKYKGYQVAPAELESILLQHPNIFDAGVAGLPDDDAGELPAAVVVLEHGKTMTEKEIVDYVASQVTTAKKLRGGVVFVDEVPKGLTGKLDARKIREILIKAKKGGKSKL
A549 tox-2 = toxic to A549 ARE-Fluc cells in Nrf2 counterscreen; AID 720523; Potency, µM (doses to about 46.1 µM), inactives show top-dose activity change, negative = cytotoxicity, actives largely listed as inhibitors; 1,400 tested, 2% active; shares compounds with Nrf2 block; A549 ARE-Fluc cells, cytotoxicity counterscreen;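 note: potency is the fitted concentration of half-maximal effect; cells exposed to compounds for 18 to 24 hours; % is set by controls: 0 for no effect and ±100 for the full control effect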
Nrf2 ARE inh = reduces Nrf2 ARE reporter signal in A549 cells; Potency, µM (series often up to 46.1 µM), without a hit: at the highest dose activity change, negative = inhibition, hits mostly inhibitors; 1,400 tested, 74% active; A549 ARE-firefly luciferase reporter, luminescence; shares compounds with Nrf2 block; note: potency is the fitted concentration of half-maximal effect; % is set by controls: 0 for no effect and ±100 for the full control effect; nearly all actives have a fitted effect of over 65% in size
The depositor's hits bear a star; ? = inconclusive; . = no result shown; [ ] = dose if it differs, or a comment. Compounds with a hit are over-represented: about 3.2% of the library has one in this group of screens. Unless noted, calls come from the whole dose curve; as a rule, active = well fitted curve in the direction sought with a large enough effect; inconclusive = small, poorly fitted or top-dose-only effect, or another doubt; inactive = no such curve, though single readings can be large; an effect the other way counts as inactive or inconclusive.

SMILES	Nrf2 activator	Nrf2 block	A549 tox-1	IL2 activator	p53 reactivator	BRCA1 expr up	FLuc enzyme inh	A549 tox-2	Nrf2 ARE inh
CCC1CN(CC(=O)NCc2cccc(Br)c2)c2ccccc2S1 (centres undefined)	3%	.	14%	.	.	-3%	.	.	.
O=C(CSc1cn(CCNC(=O)c2ccccc2F)c2ccccc12)Nc1ccccc1F	0%	-27%	2%	.	.	17%	.	.	.
CN(Cc1ccc(Cl)c(Cl)c1)C(=O)c1cccc(S(=O)(=O)N2CCN(Cc3ccccc3)CC2)c1	0%	9.2µM*	-20%	0	-4%	-25%	-2%	-24%	?
Cc1cccc(C(=O)Nc2ccccc2OCc2cc(=O)n3ccccc3n2)c1	1%	.	-2%	.	.	.	.	.	.
Cn1nccc1C(=O)NC1CCCc2c1cnn2-c1ccc(C(C)(C)C)cc1 (centres undefined)	3%	0.73µM*	-19%	-1	1%	-51%	?	-12%	0.73µM*
O=S(=O)(NC1CCc2ccccc21)c1ccc(S(=O)(=O)N2CCCC2)cc1 (centres undefined)	2%	4.1µM*	-3%	-1	-2%	-10%	1%	1%	?
COc1ccc(NC(=S)NC(NC(=O)c2cccc(C)c2)C(Cl)(Cl)Cl)c([N+](=O)[O-])c1 (centres undefined)	0%	?	-18%	-1	7%	-51%	.	.	.
Cc1ccc(N(CC(=O)Nc2cc(C)cc(C)c2)S(=O)(=O)c2c(C)noc2C)cc1	0%	7.3µM*	?	-5	0%	-67%	2%	-19%	12µM*
N#Cc1ccc(S(=O)(=O)N2CCN(S(=O)(=O)c3ccc4c(c3)OCCO4)CC2)cc1	.	16%	-1%	.	.	.	.	.	.
CC1(C)CC2CC(C)(CN2S(=O)(=O)c2ccc(C(=O)Nc3cccc(S(=O)(=O)N4CCOCC4)c3)cc2)C1 (centres undefined)	0%	2.3µM*	-2%	-1	3%	-7%	-1%	-4%	2.1µM*
CCCn1c(CCC(=O)Nc2ccc(C)c(Cl)c2)nc2cccnc21	6%	-6%	12%	.	.	.	.	.	.
C/C(Cl)=C\Cn1c(NCCc2ccccc2)nc2c1c(=O)n(C)c(=O)n2C	0%	2.9µM*	-16%	-2	7%	-79%	1%	-11%	7.3µM*
Cc1cccc(NC2=NC(C)(C)N=C(N)N2)c1	0%	5.2µM*	-8%	0	2%	-15%	2%	-6%	4.6µM*
COC(=O)c1ccc([C@H]2Nc3ccc(S(=O)(=O)Nc4ccc(F)cc4)cc3[C@H]3C=CC[C@H]32)cc1	1%	14%	-3%	.	.	.	.	.	.
S=C(Nc1ccccc1)Nc1ccccn1	10%	.	.	0	.	53%	.	.	.
CCc1ccc2[nH]c(=O)c(CN(Cc3ccccc3)C(=O)Nc3ccccc3OC)cc2c1	1%	7.3µM*	-23%	-3	2%	-64%	0%	-26%	?

From PubChem
